# Measured values: the supplement of paper PMC8975748
# Structures can show the parent of a compound that is named as a salt.
# System: Saccharomyces cerevisiae BY4741 SeMeCo community
# Test: z-score of subpopulation abundance vs DMSO median, subpopulation auxotrophic for LU; higher = larger share of this subpopulation than in DMSO controls
# Details: 10 µM; 24 h; SM minimal medium; subpopulation (auxotrophy): LU
# Description: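 Fluorescent four-plasmid SeMeCo (self-establishing metabolically cooperating S. cerevisiae BY4741 community; plasmids pH-mRuby2, pL-mWasabi, pU-eCFP, pM-TagRFP657) was grown 24 h in minimal SM medium with each Selleck FDA-approved drug at 10 µM in 384-well plates. Cells were fixed and imaged by high-content confocal microscopy. For each auxotrophic subpopulation (and the prototroph), a z-score gives the deviation from the DMSO vehicle-control population median.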
row,Compound,z-score of subpopulation abundance
1,CC(=O)O[C@H]1C[C@@H]2CC[C@@H]3[C@H](CC[C@@]4(C)[C@H]3C[C@H]([N+]3(C)CCCCC3)[C@@H]4OC(C)=O)[C@@]2(C)C[C@@H]1[N+]1(C)CCCCC1 [Pancuronium dibromide],0.2
2,CCN(CC)CCOC(=O)C(O)(c1ccccc1)c1ccccc1 [Benactyzine hydrochloride],1.57
3,CN1[C@@H]2CC[C@H]1C[C@@H](OC(=O)[C@H](CO)c1ccccc1)C2 [Hyoscyamine],0.31
4,CC[C@@H](C(N)=O)N1CCCC1=O [Levetiracetam],-0.25
5,Nc1ccncc1 [4-Aminopyridine],0.6
6,Nc1nc(N)nc(NC2CC2)n1 [Cyromazine],0.73
7,COc1ccc(C(CN(C)C)C2(O)CCCCC2)cc1 (stereo not given) [Venlafaxine],0.97
8,NC(=O)CN1CCCC1=O [Piracetam],1.37
9,CCN1CC2(OC(=O)c3ccccc3NC(C)=O)CCC(OC)C34C1C(CC23)C1(O)CC(OC)C2CC4C1(O)C2OC (stereo not given) [Lappaconitine],0.55
10,C=CN1CCCC1=O.II [Povidone iodine],0.69
11,CC[N+](C)(CC)CCOC(=O)C(O)(c1ccccc1)c1ccccc1 [Methylbenactyzine Bromide],-0.58
12,C[N+](C)(C)CCCCCCCCCC[N+](C)(C)C [Decamethonium Bromide],-0.59
13,Cn1cc(C2=C(c3cn(C4CCN(Cc5ccccn5)CC4)c4ccccc34)C(=O)NC2=O)c2ccccc21,0.66
14,CN(C)C(=O)Oc1ccc[n+](C)c1 [Pyridostigmine Bromide],0.57
15,C#C[C@]1(O)C=C[C@H]2[C@@H]3CCC4=CC(=O)CC[C@@H]4[C@H]3CC[C@@]21CC [Gestodene],-0.97
16,O=C(O[C@H]1C[N+]2(CCCOc3ccccc3)CCC1CC2)C(O)(c1cccs1)c1cccs1 [Aclidinium Bromide],0.07
17,CCOC(=O)Nc1ccc(NCc2ccc(F)cc2)cc1N [Retigabine 2HCl],-0.86
18,CCCCCCCCCCCCCCCC[n+]1ccccc1 [Cetylpyridinium Chloride],4.67
19,COC(=O)C1=CCCN(C)C1 [Arecoline HBr],0.1
20,CN1[C@@H]2CC[C@H]1C[C@@H](OC(=O)C(CO)c1ccccc1)C2 (stereo not given in full) [Atropine sulfate monohydrate],-0.08

row,Compound,z-score of subpopulation abundance
1,O=c1cccc2n1C[C@@H]1CNC[C@H]2C1 [Cytisine],0.11
2,CN[C@@H]1[C@@H](O)[C@@H](O[C@@H]2[C@@H](O)[C@H](O[C@H]3O[C@H](CN)CC[C@H]3N)[C@@H](N)C[C@H]2N)OC[C@]1(C)O.CN[C@@H]1[C@@H](O)[C@@H](O[C@@H]2[C@@H](O)[C@H](O[C@H]3O[C@H]([C@@H](C)N)CC[C@H]3N)[C@@H](N)C[C@H]2N)OC[C@]1(C)O.CN[C@@H]1[C@@H](O)[C@@H](O[C@@H]2[C@@H](O)[C@H](O[C@H]3O[C@H]([C@@H](C)NC)CC[C@H]3N)[C@@H](N)C[C@H]2N)OC[C@]1(C)O [Gentamicin Sulfate],-0.15
3,C[N+]12CCC(CC1)C(OC(=O)C(O)(c1ccccc1)c1ccccc1)C2 (stereo not given) [Clidinium Bromide],0.83
4,CN(C)[C@@H]1C(=O)C(C(N)=O)=C(O)[C@@]2(O)C(=O)C3=C(O)c4c(O)cccc4[C@@](C)(O)[C@H]3[C@H](O)[C@@H]12 [Oxytetracycline Dihydrate],-0.6
5,COc1ccc(C=O)cc1 [p-Anisaldehyde],-0.64
6,C=CC[C@]1(O)CC[C@H]2[C@@H]3CCC4=CC(=O)CCC4=C3C=C[C@@]21C [Altrenogest],-0.55
7,CC(C)N(CCC(C(N)=O)(c1ccccc1)c1ccccn1)C(C)C (stereo not given) [Disopyramide],-0.22
8,CN(C)C(=O)Oc1cccc([N+](C)(C)C)c1 [Neostigmine Bromide],0.79
9,CN(C)[C@@H]1C(=O)C(C(N)=O)=C(O)[C@@]2(O)C(=O)C3=C(O)c4c(O)cccc4[C@@](C)(O)[C@H]3[C@H](O)[C@@H]12 [Oxytetracycline (Terramycin)],0.73
10,CCOC(=O)Nc1ccc(NCc2ccc(F)cc2)cc1N [Retigabine],-1.25
11,CN1C(=O)COc2c(C(=O)NC3CN4CCC3CC4)cc(Cl)cc21 (stereo not given) [Azasetron HCl],-0.43
12,Oc1cc(Cl)ccc1Oc1ccc(Cl)cc1Cl [Triclosan],-0.23
13,O=c1[nH]c2ccccc2n1CCCN1CCC(n2c(=O)[nH]c3cc(Cl)ccc32)CC1 [Domperidone],0.48
14,C[C@@H]1CC[C@H]2[C@@H](C)C(=O)O[C@@H]3O[C@@]4(C)CC[C@@H]1[C@]32OO4 [Artemisinin],-0.94
15,CCCN1C[C@H](CSC)C[C@@H]2c3cccc4[nH]cc(c34)C[C@H]21 [Pergolide Mesylate],-0.8
16,C=C[C@H]1CN2CC[C@H]1C[C@H]2[C@H](O)c1ccnc2ccccc12 [Cinchonidine],0.59
17,Cc1cc(O)ccc1Cl [Chlorocresol],-0.74
18,CNC1CC(N)C(O)C(OC2OC(CO)C(O)C3OC4(OC(C(N)CO)C(O)C(O)C4O)OC23)C1O (stereo not given) [Hygromycin B],0.34
19,CC[C@@]1(O)C(=O)OCc2c1cc1n(c2=O)Cc2cc3ccccc3nc2-1 [Camptothecin],-0.54
20,CN1[C@@H]2C[C@@H](OC(=O)[C@H](CO)c3ccccc3)C[C@H]1[C@@H]1O[C@@H]12 [Scopolamine HBr],0.22
